Where “and” joins values, the source holds several entries; their conditions need not be identical. Equal values may be shown once. About 2,000 (36%) of roughly 5,500 compounds were called active. Roughly 18% stayed inconclusive and do not appear here. Cut-off read from the data, not from the text of the source: active = normalized growth mostly below about 0.91 (no sharp cut-off); inconclusive = no clear call, values can overlap the other calls; inactive = mostly above about 0.92. Some of the results follow.
Experiment: chemical genetic growth profiling, strain panel (AID 1159580);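 note: tested at 20 µM; growth read once vehicle control cultures reached saturation at 30 °C; 1 = growth at the plate median or of vehicle wells; lower values mean less growth of the strain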
Conditions: S. cerevisiae deletion strains, growth OD

Measured: normalized growth

C=CC(C1=CC(=O)C(OC)=CC1=O)c1ccc(O)cc1 (configuration not stated)
inactive: locus YAL013W, strain DEP1, hits give low values 1.04 | locus YAL021C, strain ccr4, hits give low values 1.03 | locus YAL026C, strain drs2, hits give low values 0.977 | locus YAL030W, strain snc1, hits give low values 1.01 | locus YBL061C, strain skt5, hits give low values 0.996 | locus YBR009C, strain hhf1, hits give low values 0.99 | locus YBR021W, strain FUR4, hits give low values 1.04 | locus YBR023C, strain chs3, hits give low values 0.992 | locus YBR171W, strain sec66, hits give low values 1.02 | locus YBR229C, strain ROT2, hits give low values 0.945 | locus YBR231C, strain swc5, hits give low values 0.989 | locus YBR279W, strain paf1, hits give low values 1 | locus YCL011C, strain gbp2, hits give low values 0.998 | locus YCL016C, strain dcc1, hits give low values 0.99 | locus YCL029C, strain bik1, hits give low values 0.987 | locus YCL069W, strain vba3, hits give low values 1.01 | locus YCR088W, strain abp1, hits give low values 1.02 | locus YDL005C, strain med2, hits give low values 0.999 | locus YDL035C, strain GPR1, hits give low values 0.974 | locus YDL040C, strain nat1, hits give low values 0.999 | locus YDL074C, strain BRE1, hits give low values 0.987 | locus YDL101C, strain DUN1, hits give low values 0.986 | locus YDL185W, strain tfp1, hits give low values 0.944 | locus YDL192W, strain arf1, hits give low values 0.981 | locus YDR001C, strain nth1, hits give low values 1.01 | locus YDR069C, strain doa4, hits give low values 0.991 | locus YDR101C, strain arx1, hits give low values 0.991 | locus YDR137W, strain rgp1, hits give low values 0.989 | locus YDR150W, strain NUM1, hits give low values 1.01 | locus YDR159W, strain sac3, hits give low values 0.94 | locus YDR162C, strain NBP2, hits give low values 0.942 | locus YDR195W, strain ref2 1.03 | locus YDR297W, strain sur2, hits give low values 0.986 | locus YDR318W, strain mcm21, hits give low values 0.953 | locus YDR334W, strain swr1, hits give low values 1.02 | locus YDR335W, strain msn5, hits give low values 1.01 | locus YDR388W, hits give low values 0.964 | locus YDR392W, strain spt3, hits give low values 0.825 | locus YDR502C, strain sam2, hits give low values 0.967 | locus YEL003W, strain gim4, hits give low values 0.979 | locus YEL037C, strain rad23, hits give low values 1.01 | locus YEL061C, strain CIN8 (second series), hits give low values 1.01 | locus YEL061C, strain CIN8, hits give low values 0.992 | locus YER015W, strain faa2, hits give low values 0.995 | locus YER016W, strain bim1, hits give low values 1 | locus YER110C, hits give low values 0.927 | locus YER111C, strain swi4, hits give low values 0.998 | locus YER155C, strain BEM2 (second series), hits give low values 0.891 | locus YER155C, strain BEM2, hits give low values 1 | locus YER167W, strain BCK2, hits give low values 0.973 | locus YFR010W, strain ubp6, hits give low values 0.998 | locus YGL078C, strain dbp3, hits give low values 0.985 | locus YGL086W, strain mad1, hits give low values 1 | locus YGL167C, strain pmr1, hits give low values 1.01 | locus YGL173C, strain kem1, hits give low values 0.997 | locus YGL227W, strain vid30, hits give low values 0.999 | locus YGL240W, strain doc1, hits give low values 0.972 | locus YGL248W, strain PDE1, hits give low values 0.992 | locus YGL253W, strain hxk2, hits give low values 1.02 | locus YGR078C, strain PAC10, hits give low values 1.01 | locus YGR135W, strain pre9, hits give low values 0.963 | locus YGR252W, strain gcn5, hits give low values 0.904 | locus YHR013C, strain ard1, hits give low values 1.02 | locus YHR027C, strain rpn1, hits give low values 0.995 | locus YHR030C, strain SLT2, hits give low values 0.98 and 1.04 | locus YHR079C, strain IRE1 (second series), hits give low values 0.982 | locus YHR079C, strain IRE1, hits give low values 1.01 | locus YHR094C, strain hxt1, hits give low values 0.96 | locus YHR129C, strain ARP1, hits give low values 0.991 | locus YHR142W, strain chs7, hits give low values 1.01 | locus YHR200W, strain rpn10, hits give low values 0.965 | locus YIL066C, strain RNR3, hits give low values 0.92 | locus YIL073C, strain SPO22, hits give low values 0.964 | locus YIL125W, strain kgd1, hits give low values 0.987 | locus YIR030C, strain dcg1, hits give low values 0.991 | locus YJL092W, strain hpr5, hits give low values 1 | locus YJL095W, strain BCK1 (second series), hits give low values 0.998 | locus YJL095W, strain BCK1, hits give low values 1.03 and 1.06 | locus YJL115W, strain asf1, hits give low values 1.02 | locus YJL129C, strain trk1, hits give low values 1.03 | locus YJL134W, strain LCB3, hits give low values 0.978 | locus YJL154C, strain vps35, hits give low values 1.01 | locus YJL164C, strain tpk1, hits give low values 0.987 | locus YJL166W, strain qcr8, hits give low values 1 | locus YJL168C, strain set2, hits give low values 0.984 | locus YJL187C, strain SWE1 (second series), hits give low values 0.997 | locus YJL187C, strain SWE1, hits give low values 1 | locus YJR043C, strain POL32, hits give low values 0.941 | locus YJR066W, strain TOR1, hits give low values 0.983 | locus YJR075W, strain HOC1, hits give low values 1.01 | locus YKL009W, strain mrt4, hits give low values 0.957 | locus YKL068W, hits give low values 0.971 | locus YKL085W, strain MDH1 (second series), hits give low values 0.987 | locus YKL085W, strain MDH1, hits give low values 0.987 | locus YKL160W, strain elf1, hits give low values 0.985 | locus YKL190W, strain CNB1, hits give low values 1.01 | locus YKR001C, strain vps1, hits give low values 0.966 | locus YKR026C, strain gcn3, hits give low values 1.01 | locus YKR091W, strain srl3, hits give low values 1.01 | locus YLL001W, strain dnm1, hits give low values 0.958 | locus YLL026W, hits give low values 1 | locus YLL041C, strain sdh2, hits give low values 1.01 | locus YLR027C, strain aat2, hits give low values 1 | locus YLR039C, strain RIC1, hits give low values 1.02 | locus YLR058C, strain SHM2, hits give low values 0.925 | locus YLR102C, strain apc9, hits give low values 0.984 | locus YLR113W, strain HOG1, hits give low values 0.967 | locus YLR221C, strain rsa3, hits give low values 0.989 | locus YLR258W, strain gsy2, hits give low values 1.01 | locus YLR262C, strain YPT6 (second series), hits give low values 0.996 | locus YLR262C, strain YPT6, hits give low values 1.01 | locus YLR268W, strain sec22, hits give low values 1.01 | locus YLR320W, strain mms22, hits give low values 0.988 | locus YLR330W, strain CHS5, hits give low values 1 | locus YLR342W, strain FKS1 (second series), hits give low values 0.935 | locus YLR342W, strain FKS1, hits give low values 0.987 | locus YLR357W, strain rsc2, hits give low values 0.993 | locus YLR370C, strain arc18, hits give low values 1.01 | locus YLR371W, strain rom2, hits give low values 0.965 | locus YLR384C, strain iki3, hits give low values 1.03 | locus YLR418C, strain cdc73, hits give low values 0.933 | locus YML016C, strain PPZ1, hits give low values 0.976 | locus YML032C, strain rad52, hits give low values 0.947 | locus YML120C, strain ndi1, hits give low values 1 | locus YML124C, strain tub3, hits give low values 0.99 | locus YMR058W, strain fet3, hits give low values 1.01 | locus YMR078C, strain ctf18, hits give low values 0.989 | locus YMR125W, strain sto1, hits give low values 1.02 | locus YMR129W, hits give low values 1 | locus YMR205C, strain PFK2, hits give low values 0.992 | locus YMR223W, strain ubp8, hits give low values 0.967 | locus YMR231W, strain pep5, hits give low values 1.01 | locus YMR263W, strain SAP30, hits give low values 1.01 | locus YMR307W, strain GAS1, hits give low values 1.06 | locus YNL067W, strain RPL9B, hits give low values 1.06 | locus YNL071W, strain lat1, hits give low values 1.01 | locus YNL153C, strain GIM3, hits give low values 1.01 | locus YNL183C, strain NPR1, hits give low values 0.983 | locus YNL209W, strain ssb2, hits give low values 0.994 | locus YNL233W, strain BNI4, hits give low values 1.01 | locus YNL248C, strain rpa49, hits give low values 1 | locus YNL250W, strain rad50, hits give low values 0.98 | locus YNL271C, strain bni1, hits give low values 0.99 | locus YNL298W, strain CLA4, hits give low values 0.961 | locus YNL307C, strain MCK1, hits give low values 0.969 | locus YNL322C, strain KRE1 (second series), hits give low values 0.981 | locus YNL322C, strain KRE1, hits give low values 0.994 | locus YNR049C, strain mso1, hits give low values 1.01 | locus YNR052C, strain pop2, hits give low values 0.981 | locus YOL012C, strain htz1 1.04 | locus YOL147C, strain pex11, hits give low values 0.969 | locus YOR001W, strain rrp6, hits give low values 0.986 | locus YOR061W, strain CKA2, hits give low values 0.954 | locus YOR069W, strain VPS5, hits give low values 0.986 | locus YOR070C, strain gyp1, hits give low values 0.982 | locus YOR080W, strain dia2, hits give low values 0.992 | locus YOR083W, strain WHI5, hits give low values 0.977 | locus YOR106W, strain vam3, hits give low values 0.989 | locus YOR136W, strain idh2, hits give low values 0.976 | locus YOR144C, strain elg1, hits give low values 0.98 | locus YOR184W, strain ser1, hits give low values 0.941 | locus YOR231W, strain MKK1, hits give low values 1.03 | locus YOR265W, strain rbl2, hits give low values 1 | locus YOR270C, strain vph1, hits give low values 1.02 | locus YOR290C, strain snf2, hits give low values 0.984 | locus YOR316C, strain cot1, hits give low values 0.982 | locus YPL051W, strain arl3, hits give low values 0.979 | locus YPL078C, strain atp4, hits give low values 0.98 | locus YPL106C, strain sse1, hits give low values 1.01 | locus YPL240C, strain hsp82, hits give low values 1.01 | locus YPL241C, strain CIN2, hits give low values 0.983 | locus YPL256C, strain CLN2, hits give low values 1.06 | locus YPR119W, strain clb2, hits give low values 0.99 | locus YPR141C, strain kar3, hits give low values 0.984 | locus YPR163C, strain tif3, hits give low values 0.979 | locus YPR167C, strain met16, hits give low values 0.974 | strain wtn01, hits give low values 0.994
